{
  "source": "the supplement of paper PMC10338343",
  "note": "± gives the standard deviation.",
  "data": [
    {"tested_on": "MILI (PIWIL2) piRISC loaded with L1MC piRNA (26 nt)", "assay": "pre-steady-state target cleavage rate (min^-1); guide: L1MC piRNA 5'p-UAACUAAAUACUAUGCAAGCUGUAGG; MIWI and MILI are mouse PIWI proteins and EfPiwi is from a freshwater sponge; tags in brackets are library labels; higher = faster piRNA-guided slicing of the target", "settings": "auxiliary factor: 500 nM mouse GTSF1", "outline": "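A transcribed, DNA-blocked target RNA library (0.1 nM) and 1 nM active affinity-purified piRISC bearing one synthetic guide were incubated in HEPES–potassium acetate buffer at 33 °C for 0–8 or 0–960 min, either with or without 500 nM GTSF1 partner protein. Uncleaved targets were sequenced, normalised to depth and to weakly complementary targets, and pooled over three trials, with k3 capped at 0.0001 min^-1. The pre-steady-state cleavage rate was derived with a burst-and-steady-state fit.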", "values": [
      {"sequence": "UCCUGGUACACCUUGCAUAGUAUAUAGUUA", "pre-steady-state target cleavage rate": "0.311 ± 0.059"},
      {"sequence": "UCCUGGAUGACCUUGCAUAGUUUUUAGUUA", "pre-steady-state target cleavage rate": "0.0191 ± 0.0076"},
      {"sequence": "UCCUCCUACAGCUUGCAUACAAUUUAGUUA", "pre-steady-state target cleavage rate": "0.00727 ± 0.0046"},
      {"sequence": "UCCUGGUACACGAUGCAUAGUAUUUAGUAA", "pre-steady-state target cleavage rate": "0.186 ± 0.042"},
      {"sequence": "UCCUGGAUGUCGUUGCUUAGUAUUAAGUUA", "pre-steady-state target cleavage rate": "0.03 ± 0.0099"},
      {"sequence": "UCCUGCUACAGCUUGCAUAGAUUUUAGUUA", "pre-steady-state target cleavage rate": "0.0475 ± 0.0083"},
      {"sequence": "UCCUGGAUGUCCUUGCAUUGUAUUUAGUAA", "pre-steady-state target cleavage rate": "0.0421 ± 0.015"},
      {"sequence": "UCCUGGUACAGCUUGCAUACUAUAUAGUUA", "pre-steady-state target cleavage rate": "0.0326 ± 0.013"},
      {"sequence": "UCCUGGUAGAGCUUCCAUAGUAUUUAGUUA", "pre-steady-state target cleavage rate": "0.0967 ± 0.033"},
      {"sequence": "UCCUGGAUGAGCUUGCAUAGUAUUAAGUAA", "pre-steady-state target cleavage rate": "0.0732 ± 0.021"},
      {"sequence": "UCCUGGUACACCUUGCAUAGUAUUUUGUUA", "pre-steady-state target cleavage rate": "0.201 ± 0.054"},
      {"sequence": "UCCUGGAUGUCCUUGCAUAGUAAAUAGUAA", "pre-steady-state target cleavage rate": "0.00932 ± 0.0037"},
      {"sequence": "UCCUGGAUGUCGAUGCAUAGUAUUUAGAAA", "pre-steady-state target cleavage rate": "0.0516 ± 0.015"},
      {"sequence": "UCCUGGAUGUCGAUGCAUAGUAUUUAGUGA", "pre-steady-state target cleavage rate": "0.0843 ± 0.016"},
      {"sequence": "UCCUGGAACAGCUUGCAUAGUAUAAUGUAA", "pre-steady-state target cleavage rate": "0.014 ± 0.0065"},
      {"sequence": "UCCUGGAUGAGCUUGCAUAGCAUUUAGUUA", "pre-steady-state target cleavage rate": "0.0853 ± 0.016"},
      {"sequence": "UCCUGGUACACCUUGCAUAGUAUUUUCAAA", "pre-steady-state target cleavage rate": "0.0291 ± 0.016"},
      {"sequence": "UCCUGGAUGUGCUUGCAUAGUUUAUAGUUA", "pre-steady-state target cleavage rate": "0.00502 ± 0.0041"},
      {"sequence": "UCCUGGAUGAGGUUGCAUAGAAUUUAGUUA", "pre-steady-state target cleavage rate": "0.00935 ± 0.0046"},
      {"sequence": "UCCUGGAUCUGCUUGCAUAGAAUUUAGUUA", "pre-steady-state target cleavage rate": "0.0261 ± 0.0069"},
      {"sequence": "UCCUGGAUCAGCUUCGAUAGUAUUUAGUAA", "pre-steady-state target cleavage rate": "0.158 ± 0.016"},
      {"sequence": "UCCUCCUACAGCUUGCAUACAUUUUAGUUA", "pre-steady-state target cleavage rate": "0.00509 ± 0.0039"},
      {"sequence": "UCCUGGAACAGGAUGCAUAGUAUUUUCAAA", "pre-steady-state target cleavage rate": "0.0202 ± 0.0076"},
      {"sequence": "UCCUGGAUGUCGAACCUAUAGUAUUUAGUUA", "pre-steady-state target cleavage rate": "0.00362 ± 0.0029"}
    ]}
  ]
}
